An excerpt weighted towards active compounds, which were near 9.3% of everything screened.
Rab9 prom act: activators of Rab9 promoter; Huh7 Rab9 promoter-luciferase reporter, luminescence, 24 h; Potency, µM (highest dose often 9.22 µM), for the others: at the highest dose activation, negative = inhibition, usual class: activators; 320,000 compounds, 2.8% hits; AID 485297; also: % of control where 0% means no effect; nearly all actives have a fitted effect of over 60% in size
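Huh7 cells stably carrying Rab9 promoter–luciferase reporter, plated 1500 cells/well, compound added after 2 h and incubated 24 h at 37 °C; luciferase luminescence then read after 10 min with detection reagent.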
ELG1 repair inh: blocks ELG1-dependent DNA repair in HEK293T cells; Potency, µM (highest dose often 46.1 µM), inactives show top-dose activity change, negative = inhibition, most hits filed as inhibitors; HEK293T ELG1-luciferase reporter, luminescence, 16 h; DNA damage induced by 5-fluorouridine; 330,000 compounds, 2.3% hits; AID 504467; also: % is scaled to controls: 0 for no effect and ±100 for the full control effect; nearly all actives have a fitted effect of over 55% in size
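HEK293T cells expressing luciferase-tagged ELG1 (2,000/well) received 5-Fluorouridine plus compound or DMSO for 16 hr at 37 °C. Luciferase was read by ONE-Glo luminescence after 30 min at room temperature.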
ELG1 genotox: induces genotoxicity in HEK293T cells with luciferase-tagged ELG1; AID 504466; Potency, µM (doses to about 46 µM), for inactives: top-dose activity change, positive = activation, most hits filed as activators; 330,000 compounds, 1.3% hits; HEK293T ELG1-luciferase reporter, luminescence, 16 h; also: % of control where 0% means no effect; nearly all actives have a fitted effect of over 60% in size
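Reporter readout depends on ELG1 protein level, which increases with genetic stress. After 16 hr compound exposure at 37 °C, luciferase activity was quantified using ONE-Glo.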
FLuc modulator: firefly luciferase modulation, counter-screen for miR-21 project | P08659 | purified FLuc, Km substrates, luminescence inhibition | Potency, µM (series often up to 57.5 µM), for the others: at the highest dose activity change, negative = inhibition, usual class: inhibitors | 360,000 compounds, 6.9% hits | AID 588342;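 also: plate controls were vehicle for no effect and reference inhibitor for full effect; nearly all actives have a fitted effect of over 55% in size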
Target sequence (P08659 whole entry, looked up): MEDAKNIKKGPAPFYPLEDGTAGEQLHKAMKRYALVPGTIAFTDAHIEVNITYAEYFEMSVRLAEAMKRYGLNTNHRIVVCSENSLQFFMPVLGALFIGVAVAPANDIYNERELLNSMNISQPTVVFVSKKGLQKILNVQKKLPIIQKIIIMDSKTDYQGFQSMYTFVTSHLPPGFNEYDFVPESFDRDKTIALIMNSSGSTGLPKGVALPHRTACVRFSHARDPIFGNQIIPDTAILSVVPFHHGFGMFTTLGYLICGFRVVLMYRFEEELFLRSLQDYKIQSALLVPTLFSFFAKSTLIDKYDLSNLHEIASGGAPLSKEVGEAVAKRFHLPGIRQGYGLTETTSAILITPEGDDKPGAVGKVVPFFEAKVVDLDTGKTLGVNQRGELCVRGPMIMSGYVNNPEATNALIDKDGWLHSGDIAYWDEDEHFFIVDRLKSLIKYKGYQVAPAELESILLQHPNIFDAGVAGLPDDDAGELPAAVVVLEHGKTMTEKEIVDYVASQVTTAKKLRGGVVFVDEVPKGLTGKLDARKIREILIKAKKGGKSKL
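Biochemical qHTS of compounds, final roughly 60 µM downward over six points, against 10 nM purified firefly luciferase using Km concentrations of substrates (10 uM D-luciferin, 10 uM ATP) in Tris acetate pH 7.5 buffer; luminescence output.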
NPC1 prom act: NPC1 promoter activation | Potency, µM (series often up to 9.22 µM), for the others: at the highest dose activation, most hits filed as activators | Huh7 NPC1 promoter luciferase reporter, 24 h | 320,000 compounds, 2.4% hits; also: % of control where 0% means no effect; nearly all actives have a fitted effect of over 60% in size
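Stably transfected Huh7 (NPC1 promoter→luciferase), 1500 cells/well in Opti-MEM + 10% FBS, 2 h settle, then compound 24 h at 37 °C. Luminescence after 10 min with Amplite reagent.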
SMN2 splice enh: increases expression of the SMN2 splice variant; HEK293 SMN2-luciferase splicing reporter, luminescence, 30-36 h; Potency, µM (series often up to 46.1 µM), inactives show at the highest dose activity change, positive = activation, actives largely listed as activators; 210,000 compounds, 2.8% hits; AID 1458; also: % of control where 0% means no effect; nearly all actives have a fitted effect of over 55% in size
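qHTS luciferase splicing reporter: luminescence rises when SMN2 exon 7 is included in transfected HEK293 cells. Compound exposure lasted 30-36 h at 37C, with 4.5 mM final sodium butyrate as control, followed by a ONE-Glo read.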
The depositor's hits bear a star; u = inconclusive; x = not tested or not shown; [ ] = remark or other dose. Calls follow the shape of the dose curve; as a rule, active = well fitted curve in the direction sought with a large enough effect; inconclusive = small, poorly fitted or top-dose-only effect, or another doubt; inactive = no such curve, though single readings can be large; an effect the other way counts as inactive or inconclusive. Potency is read from the fitted curve at half-maximal effect.

SMILES | Rab9 prom act | ELG1 repair inh | ELG1 genotox | FLuc modulator | NPC1 prom act | SMN2 splice enh
Cc1ccccc1Cn1c(Oc2ccccc2F)nc2c1c(=O)n(C)c(=O)n2C | x | x | x | -1% | x | x
Cc1oc(S(=O)(=O)N2CCCC2)cc1C(=O)Nc1ccc(F)cc1 | -1% | u | -8% | -1% | 0% | x
CC1CCc2c(sc3nnn(Cc4ccccc4)c(=O)c23)C1 (configuration not stated) | x | x | x | 0% | x | -9%
O=C(C[n+]1cccc2ccccc21)c1ccc([N+](=O)[O-])cc1 | 17% | 21µM* | -10% | 2% | 0% | -12%
CC(C)(C)c1ccc(C(=O)NNC(=O)Cc2cccc3ccccc23)cc1 | 1% | 9% | -22% | 15µM* | 0% | 17%
CCOc1cccc2cc(C(=O)NC(C)c3ccccc3)c(=N)oc12 (configuration not stated) | 3% | 13% | -2% | 1% | 0% | x
CCCCCCCNC(=O)c1ccc(N2CCC3(CC2)OCCO3)c([N+](=O)[O-])c1 | 1% | 18µM* | -6% | 2% | -1% | -34%
C/C(=N\NC(=O)c1cc(C(C)C)[nH]n1)c1ccco1 | 2.5µM* | u | u | 12µM* | 4µM* | 2.8µM*
c1ccc(-c2cc(N3CCCCC3)ncn2)cc1 | 2.8µM* | u | 15µM* | 11µM* | u | 10µM*
COc1ccc(Nc2nc(OC)nc(OC)n2)cc1 | 11% | u | 11% | -6% | -5% | x
CCNc1nc(NCC)nc(N/N=C/c2ccc(N(C)C)cc2)n1 | -3% | 17% | -1% | u | 2% | 4%
CN(C)/C=N/c1sc2c(c1C#N)CCCCC2 | u | u | u | 21µM* | u | u
CN1CCN(NC(=S)Nc2ccccc2)CC1 | -2% | -1% | 6% | 3% | 0% | u
COc1ccc(-c2csc(NC(=O)c3ccc(OCC(=O)N4CCOCC4)c(OC)c3)n2)cc1 | 11% | 16µM* | -11% | 17µM* | -1% | -31%
O=C(CCCc1ccccc1)Nc1ccc(Br)cc1F | 25% | u | u | u | u | x
CCN(CC)c1ccc(/C=N/NC(=O)Cc2cccs2)cc1 | -3% | 13% | 3% | 27µM* | 12% | -1%
O=c1c2ccccc2cnn1Cc1n[nH]c(=S)n1-c1ccc(Cl)cc1 | 1% | 2% | 2% | -1% | 0% | -1%
CCOC(=O)C1=C(OCc2ccc(Cl)cc2)C2C=C(C)C=CC2N=C1 (configuration not stated) | 4% | 16µM* | -6% | -2% | 0% | 11%
O=S(=O)(Cc1cc(-c2ccccc2Cl)no1)c1ccccc1 | 2.8µM* | u | u | 17µM* | u | u
Clc1ccc(-c2nnn(Cc3nc4ccccc4s3)n2)cc1 | 16% | u | u | 19µM* | 8% | 14%
Cc1cccc(C(=O)N/N=C/c2ccc(OCC(=O)N3CCCCC3)cc2)c1 | 5% | -18% | 0% | 15µM* | 1% | -5%
Cc1[nH]c2ccccc2c1C(O)CN1CCN(c2cccc(C(F)(F)F)c2)CC1 (configuration not stated) | -8% | 15µM* | 3% | -5% | -8% | x
CCOC(=O)C1CCN(C(=O)COc2ccc(C(=O)c3ccccc3)cc2)CC1 | x | u | -5% | x | x | x
O=C(Nc1ccon1)c1cc2c(s1)CCCCCC2 | 3.5µM* | u | 4.5µM* | 6µM* | 3.2µM* | 13µM*
O=C(c1ccc2oc(Cc3ccc(Cl)cc3)nc2c1)N1CC[C@H](O)C1 | 9% | 27% | 2% | 7% | -12% | x
SMILES | Rab9 prom act | ELG1 repair inh | ELG1 genotox | FLuc modulator | NPC1 prom act | SMN2 splice enh
N/C(=N\OC(=O)c1ccccc1Cl)c1cccc([N+](=O)[O-])c1 | 0.89µM* | u | 2.6µM* | 1.2µM* | 1.4µM* | x
Cc1nn(Cc2c(Cl)cccc2Cl)c(C)c1NC(=O)c1cc(C(C)C)on1 | 0% | u | -4% | -1% | 1% | 3.5µM*
Clc1ccc(-c2nnc(-c3ccccc3)o2)c(Cl)c1 | 0.89µM* | u | u | 0.43µM* | 0.4µM* | 2.5µM*
O=C(COC(=O)c1ccccc1[N+](=O)[O-])NC(=O)c1ccccc1 | -6% | 19% | 6% | 17µM* | -1% | x
Cc1cc(NC2CCCC2)n2nc(C)c(-c3ccccc3)c2n1 | u | 1% | u | 19µM* | 29% | x
COc1ccc(C(=O)O/N=C(\C)c2nccs2)cc1 | 15% | 28% | 1% | 0.48µM* | -2% | x
Cc1ccc(/C=C2/Sc3ccc(C(=O)N4CCN(c5ccccn5)CC4)cc3NC2=O)cc1 | -2% | -19% | -4% | 13µM* | -5% | x
O=c1cc(CO)oc2ccccc12 | x | 17% | 2% | x | x | x
O=C(CSc1nc2ccccc2s1)N1c2ccccc2Sc2ccc(Cl)cc21 | -5% | -4% | 0% | 0% | 0% | -28%
O=C(O)c1cc(-c2ccc3c(c2)OCO3)nc2ccc(Br)cc12 | 11% | 0% | 5% | 3µM* | 10% | 7%
CC(=O)NNC(=S)NC(=O)C(c1ccccc1)c1ccccc1 | -13% | -20% | 4% | -4% | -8% | x
NC(=O)/N=N/C(N)=O | x | x | x | x | x | -10%
C/C(=N\Nc1ccc(Cl)c(C(=O)O)c1)c1cccc2ccccc12 | 16% | u | 27% | u | 4% | x
Cc1ccccc1NC(=O)Cn1nnc(-c2ccc(N3CCOCC3)cc2)n1 | 25% | 21% | 19% | u | -3% | 23%
COc1ccccc1Nc1ncc(C(=O)N2CCC(C(N)=O)CC2)c2ccccc12 | -9% | 0% | -2% | -12% | 1% | -1%
CCOc1ccc(N2C(=O)c3cccnc3C2Nc2ccc(C)c(C)c2)cc1 (configuration not stated) | -1% | 2% | 2% | 4% | -2% | 7%
CC(C)NC(=O)c1ccccc1-c1nc(-c2ccccc2Cl)no1 | 4% | 0% | 0% | 15µM* | 2% | x
O=C1C=C(c2ccc(Oc3ccccc3)cc2)C[C@@H](c2ccc(F)cc2)C1 | -6% | -10% | -3% | -1% | -4% | x
N#C/C(=C/c1cn(-c2ccccc2)nc1-c1cccc(OCc2ccccc2)c1)C(=O)NCCCn1ccnc1 | -4% | 13µM* | -9% | -29% | 0% | -1%
Nc1ccc2nc(-c3cccc(-c4nc5ccc(N)cc5[nH]4)n3)[nH]c2c1 | 3% | 2% | -4% | 9.5µM* | 1% | x
COc1ccc(C)c2sc(N3CCN(C(=O)c4ccco4)CC3)nc12 | x | x | x | -12% | x | x
COc1ccc(OC)c(NC(=O)CSCc2cnn(-c3ccccc3)c2-n2cccc2)c1 | -2% | -15% | -6% | 1% | 0% | -17%
O=C(COC(=O)CNC(=O)c1cccc([N+](=O)[O-])c1)Nc1cccc(S(=O)(=O)N2CCCC2)c1 | -2% | 1% | 0% | -1% | -1% | -3%
O=C(Nc1ccc(N2CCOCC2)cc1)c1cn2ccccc2n1 | u | u | 3% | 1.7µM* | u | u

Screening data deposited in PubChem BioAssay by National Center for Advancing Translational Sciences (NCATS).
